# Screens from PubChem.
# RORg inh: ROR gamma (mouse) transcription inhibition; P51450; Drosophila S2 Gal4-RORgamma UAS-luciferase reporter, 20 h; Potency, µM (top dose mostly 53.6 µM), for inactives: at the highest dose activity change, negative = inhibition, usual class: inhibitors; hit rate 5.4% among 310,000; further: on the % scale 0 is the no-effect control and ±100 the full control effect; nearly all actives have a fitted effect of over 60% in size
# Target sequence (P51450 whole entry, looked up, the tested form may be a part): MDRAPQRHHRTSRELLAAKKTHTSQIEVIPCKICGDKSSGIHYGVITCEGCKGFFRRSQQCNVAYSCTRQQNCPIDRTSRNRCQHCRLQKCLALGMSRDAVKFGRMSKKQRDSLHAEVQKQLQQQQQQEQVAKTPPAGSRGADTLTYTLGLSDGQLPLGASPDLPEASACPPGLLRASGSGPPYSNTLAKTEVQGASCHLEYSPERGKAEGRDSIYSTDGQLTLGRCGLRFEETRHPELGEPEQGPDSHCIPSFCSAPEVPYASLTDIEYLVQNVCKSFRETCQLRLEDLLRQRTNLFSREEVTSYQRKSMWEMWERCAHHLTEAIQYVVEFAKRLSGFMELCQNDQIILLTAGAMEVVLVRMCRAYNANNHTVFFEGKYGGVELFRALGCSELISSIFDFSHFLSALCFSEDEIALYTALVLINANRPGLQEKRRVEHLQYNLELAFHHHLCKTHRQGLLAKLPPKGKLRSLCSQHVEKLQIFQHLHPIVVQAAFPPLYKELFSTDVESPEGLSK
#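 Stably transfected Drosophila Schneider cells are the test system, with ROR gamma fused to Gal4 and luciferase under UAS control; luminescence is read after 20 hr of 700 uM copper sulfate induction at ambient temperature.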
# HepG2 viability: counter-screen for TGF-b inhibitors: cytotoxicity in HepG2 cells; AID 588856; Potency, µM (series often up to 46.1 µM), without a hit: at the highest dose activity change, negative = cytotoxicity, actives largely listed as cytotoxic; hit rate 0.76% among 410,000; HepG2 CAGA-GFP viability, ATP luminescence, 18 h
#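 HepG2 CAGA-GFP cells (1000/well, DMEM with 1% FBS) received compound, then TGF-beta at 500 pg/mL final, and were incubated 18 hours at 37 degrees C. Viability was read by CellTiter-Glo luminescence. Media-only wells were set as complete cell-killing and DMSO as no toxicity.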
# TGFb inhibitor: blocks TGF-b signaling | HepG2 CAGA-GFP TGF-b/SMAD3 reporter, GFP fluorescence, 18 h; TGF-beta stimulated, 500 pg/mL final | Potency, µM (doses to about 46.1 µM), for the others: at the highest dose activity, negative = inhibition, hits mostly inhibitors | hit rate 1.2% among 410,000 | AID 588855; further: on the % scale 0 is the no-effect control and ±100 the full control effect; nearly all actives have a fitted effect of over 65% in size
#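 HEPG2 CAGA-GFP cells (1000/well, DMEM with 1% FBS) were pre-incubated 2 h at 37 degrees C, given compound by pin tool, then stimulated with TGF-beta at 500 pg/mL final for 18 h before per-cell GFP fluorescence imaging.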
# ATXN2 expr inh: ATXN2 expression inhibition; HEK-293 ATXN2-luciferase reporter, luminescence, 24 h; Potency, µM (series often up to 57 µM), inactives show at the highest dose activity change, negative = inhibition, actives largely listed as inhibitors; hit rate 0.72% among 360,000; AID 1745845; further: on the % scale 0 is the no-effect control and ±100 the full control effect; nearly all actives have a fitted effect of over 55% in size
#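 ATXN2-luciferase reporter cells (luciferase flanked by upstream and downstream ATXN2 gene portions) were treated 24 h at 37 °C with compounds at up to 57 uM. SteadyGlo luminescence gave expression; GF-AFC fluorescence gave viability.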
# Gal4-VP16 FLuc: Gal4-VP16 reporter inhibition counter-screen; hit rate 3.5% among 310,000; Potency, µM (top dose mostly 53.6 µM), for inactives: at the top dose activity, negative = inhibition, actives largely listed as inhibitors; AID 2546; Drosophila S2 Gal4-VP16 UAS-luciferase, luminescence, 20 h;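 further: Gal4-VP16 expression switched on by copper sulfate through the metallothionein promoter; on the % scale 0 is the no-effect control and ±100 the full control effect; nearly all actives have a fitted effect of over 50% in size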
# ATXN viability: reduces viability in counter-screen for ATXN expression inhibitors; Potency, µM (titrated, usually from 56.7 µM), actives largely listed as cytotoxic; hit rate 0.49% among 400,000; S2 cells (HEK-293 line with an ATXN2-luciferase reporter) viability, CellTiter-Fluor protease fluorescence, 24 h; AID 651635; further: nearly all actives have a fitted effect of over 40% in size
# Numbers without * were called inactive; i = inactive; ? = inconclusive; nt = not tested or not shown; [ ] = dose if it differs, or a comment. The list is not random: actives were taken first. Their share in the collection is about 6.3%. The call rests on the fitted dose curve; in most records, active means well fitted curve in the direction sought with a large enough effect; inconclusive means small, poorly fitted or top-dose-only effect, or another doubt; inactive means no such curve, though single readings can be large; an effect the other way counts as inactive or inconclusive. Potency means the concentration at half of the fitted maximal effect.
SMILES,RORg inh,HepG2 viability,TGFb inhibitor,ATXN2 expr inh,Gal4-VP16 FLuc,ATXN viability
O=S(=O)(NCc1ccccn1)c1ccc(Cl)c(C(F)(F)F)c1,7.08µM*,-7.4%,7.2%,-5.6%,?,i
c1ccc(CNc2nc(N3CCOc4ccccc43)nc3c2CCCC3)cc1,nt,nt,nt,0.3%,nt,nt
CN1CCN(c2ncc3ncc(=O)n(CCC#N)c3n2)CC1,-22.3%,nt,nt,nt,-3.7%,nt
CCOc1ccc(OCC)c(NS(=O)(=O)c2ccc3c(c2)n(C)c(=O)c(=O)n3C)c1,0.316µM*,2.6%,-3.5%,7.4%,nt,i
Cc1cccnc1C(c1ccc(F)cc1)N(C)C(=O)C1CCN(CCOc2ccc(Cl)cc2Cl)CC1 (stereo not drawn),nt,-100.2%,?,31.6µM*,nt,28.2µM*
Nc1cc2nsnc2cc1Br,12.6µM*,-78.3%,11.2µM*,-18.1%,-10.2%,i
OC(c1ccccc1)c1nccc2ccccc12 (stereo not drawn),12.6µM*,0.0%,-20.3%,-21.1%,-11.3%,i
CN(C)c1cc(O)c(C(=S)Nc2ccccc2)c(N(C)C)c1,?,-5.5%,-9.5%,30.2%,16.6%,i
Cc1cc(N2CCN(C)CC2)ccc1NC(=O)c1ccc(-c2ccc(Cl)cc2)o1,nt,11.2µM*,?,?,nt,i
Nc1cc2nc3ccccc3oc-2cc1=O,-8.3%,4.47µM*,?,-15.3%,-13.4%,?
O=C(Nc1ccc(OC(F)F)cc1)c1ncc(Cl)c(Cl)c1Cl,5.01µM*,-43.3%,0.5%,nt,-14.8%,i
C=NC(C(=O)NC1C(=O)N2C1SC(C)(C)C2C(=O)O)c1ccccc1 (stereo not drawn),2.5%,nt,nt,nt,-3.1%,nt
O=C1/C(=C/c2ccncc2)SC(=S)N1Nc1ccccc1,?,-125.4%,?,-17.4%,?,i
CCCSc1nnc(NC(=O)c2cc(=O)c3ccccc3o2)s1,nt,10.1%,10.9%,-3.2%,nt,i
COc1ccc(C(=O)N2CCC3(CC2)CN(c2ccccc2)C3)cc1,-15.2%,nt,nt,nt,?,nt
Cc1ccc2nc(N/N=C/c3ccccc3C#N)nc(-c3ccccc3)c2c1,11.2µM*,-17.6%,1.1%,-16.5%,?,i
CCOc1ccc(NC(=O)c2nc(SCc3ccccc3F)ncc2Cl)cc1,nt,5.2%,6.2%,nt,nt,nt
Cc1cc(=O)oc2cc(NC(=O)[C@H](CCCCN)NC(=O)[C@H](CC3CCCCC3)NC(=O)OCC3c4ccccc4-c4ccccc43)ccc12,7.4%,nt,nt,nt,-14.4%,nt
S=C(NC1CCCCC1)NC1CCCCC1,2.82µM*,nt,nt,nt,?,nt
O=C(CSc1nc(-c2ccccc2)[nH]c1-c1ccccc1)Nc1ccc2c(c1)OCCO2,nt,10µM*,?,?,nt,nt
COc1ccc2c(c1)CCc1c(C(=O)NCc3ccc(Cl)cc3)noc1-2,5.4%,-5.0%,-7.6%,-5.7%,9.2%,i
C#CC(c1ccccc1)(c1ccccc1)n1ccnc1,nt,-16.8%,-4.9%,nt,nt,i
COC(=O)C(Cc1ccccc1)NC(=S)NC(=O)c1ccccc1 (stereo not drawn),3.16µM*,22.2%,-0.7%,-9.4%,?,i
Cc1c(C(=O)NCC2CC2)sc2ncnc(NCCN3CCCCC3)c12,nt,nt,nt,nt,nt,i
Cc1cc(C)c(C)c(S(=O)(=O)NCc2ccncc2)c1C,?,-10.2%,-8.2%,?,?,i
SMILES,RORg inh,HepG2 viability,TGFb inhibitor,ATXN2 expr inh,Gal4-VP16 FLuc,ATXN viability
COCCN(CCOC)S(=O)(=O)c1ccc(C(=O)Nc2nnc(C3CC3)o2)cc1,4.47µM*,-0.4%,-22.8%,2.0%,3.55µM*,i
O=C(CCS(=O)(=O)c1ccccc1)N(Cc1cccnc1)c1nc2c(Cl)cccc2s1,nt,-0.4%,3.98µM*,nt,nt,nt
CCOc1cc(C2NN=C(c3ccc(C)cc3)S2)ccc1O (stereo not drawn),1.12µM*,-13.0%,3.1%,57.1%,14.1µM*,nt
O=C(NNc1nc2c(F)cc(F)cc2s1)c1ccccc1,5.01µM*,-4.4%,0.3%,1.0%[11.3 µM],?,i
CCN(c1ccccc1)C(CNS(=O)(=O)c1ccccc1)c1ccccc1 (stereo not drawn),nt,-48.0%,15.8µM*,?,nt,?
O=C(CSc1nc(-c2ccccc2)nc2c1CCCC2)c1ccc(F)cc1,nt,3.8%,12.6%,2.8%,nt,i
COc1ccccc1OCc1nnc(SCC(=O)Nc2ccc(N3CCOCC3)cc2)n1C,-5.8%,0.0%,7.3%,-0.5%,-2.8%,i
CCOC(=O)CC(=O)CSc1nc2sc(C)cc2c(=O)n1Cc1ccco1,?,2.0%,-7.1%,-4.7%,22.4µM*,i
COc1cccc(NC(=O)c2cnc(SCC(=O)NCc3ccc4c(c3)OCO4)n(C)c2=O)c1,nt,-23.4%,-6.7%,32.4%,nt,i
CS(=O)(=O)c1nc(-c2ccccc2)cc(C(F)(F)F)n1,0.501µM*,12.6µM*,?,?,1.58µM*,nt
O=C(CCCN1C(=O)/C(=C/c2ccccc2)SC1=S)Nc1ccccc1O,4.47µM*,-19.4%,-22.2%,-24.0%,?,i
Cc1cccc(OCCn2cc(/C=N/NC(=O)c3ccncc3)c3ccccc32)c1,4.47µM*,-29.0%,-2.2%,?,5.62µM*,nt
COc1ccc(NC(=O)c2cc3c(-c4ccccc4F)nn(C)c3s2)c(OC)c1,nt,-3.8%,1.9%,-19.6%,nt,i
Fc1ccccc1OCCn1c(=S)[nH]c2ccccc21,5.62µM*,4.2%,-52.5%,28.8%,4.47µM*,i
Nc1c(C(=O)NC2CCCCC2)c2nc3ccccc3nc2n1/N=C/c1ccco1,12.6µM*,nt,nt,nt,?,nt
CC12CCC3c4cc(CN5CCOCC5)c(O)cc4CCC3C1CCC2=O (stereo not drawn),nt,-15.0%,4.1%,13.5%,nt,i
CN(C)CCCN(C(=O)/C=C/c1cccs1)c1nc2c(F)cccc2s1,?,12.6µM*,17.8µM*,?,-28.2%,?
Cc1cc(=O)[nH]c(SCC(=O)Nc2ccccc2C)n1,-1.8%,2.2%,-1.5%,6.1%,0.5%,i
Cc1ccc(NC(=S)NNS(=O)(=O)c2ccc3ccccc3c2)cc1Cl,11.2µM*,0.9%,-8.9%,-0.7%,?,i
COC(=O)c1cc2occc2n1Cc1nc(-c2ccccc2)oc1C,nt,-18.0%,-10.3%,-0.5%,nt,i
